The structures appear in SMILES notation. Several values for one entry are separate records, joined by “and”; a condition that tells them apart may be missing. Identical values can stand only once. Out of some 410,000 compounds screened, about 5,100 (1.2%) were called active. A call without a number means that no potency is given here. Inconclusive results (about 8%) are left out. Calls come from the whole dose curve; tested in HEK293T cells. Only a selection was taken, and actives are over-represented in it overall.
Potency is the fitted concentration of half-maximal effect.

This assay in a line: High Throughput Screening for Foot and Mouth Disease Virus Antivirals. Note: read-out not given here; nearly all actives have a fitted effect of over 45% in size. Particulars: FMDV antiviral cell-based qHTS; series mostly up to 57.9 µM. (qHTS replaces the single test concentration by a dilution series.)
In the case of `N#CC1=C(N)Oc2cc(O)ccc2C1C1CCCCC1` (stereo unspecified), the Potency entry is “inactive”.

On to `O=C(Cc1ccccc1)Nc1sc2c(c1C(=O)Nc1ccc(Br)cc1)CCC2`, for which the Potency entry was “inactive”.

As for `Cc1cc(S(=O)(=O)N2CCOCC2)ccc1OCC(=O)N1CCOCC1`, the Potency entry is “inactive”.

Regarding `COC(=O)CC1C(C)(C)C(OC(C)=O)C2CC3=C4CC(=O)OC(c5ccoc5)[C@]4(C)CCC3[C@@]1(C)C2=O` (stereo partly specified), the Potency entry is “inactive”.

Take `O=C1NS(=O)(=O)c2ccccc21`: the Potency entry is “inactive”.

Consider `COc1cccc(CNc2nccn(-c3ccc(OC)c(OC)c3)c2=O)c1`, for which the Potency result was “inactive”.

For `CCOC(=O)C1CCCN(C(=O)c2cncc(Br)c2)C1` (stereo unspecified), the Potency entry is “inactive”.

Take `COc1cccc(Cn2c(=O)c(CCc3ccccc3)nc3cnc(N(C)C)nc32)c1`: the Potency entry was “inactive”.

For the molecule `O=C(O)c1ccc(N/N=C/c2ccc3ncccc3c2)cc1`, the Potency is 2.82 µM (active).

Regarding `CN(CCO)c1ccc(/C=N/Nc2nncc3ccccc23)cc1`, the Potency is 10 µM (active).

As to `O=C(Nc1nc(-c2ccc3c(c2)OCO3)cs1)c1ccncc1`, the Potency was 15.8 µM (active).

Turning to `Cc1noc(C)c1-c1nccc(N2CCOCC2)n1`, the Potency result is “inactive”.

Turning to `Cc1ccc(C(=O)NNC(=O)OC(C)(C)C)c(Cl)c1`, the Potency entry was “inactive”.

For `COc1ccc(C(=O)/C=C/Nc2ccccn2)cc1`, the Potency was 8.91 µM (active).

As to `Cn1c(=O)c(-c2ccccc2)nc2cnc(N3CCNCC3)nc21`, the Potency result was “inactive”.

Take `CCOc1ccc(C(=O)c2cn(Cc3ccc(F)cc3)c3ccc(F)cc3c2=O)cc1`: the Potency entry was “inactive”.

As to `CCCS(=O)(=O)N1CCC(C(=O)NCCc2ccc(OC)c(OC)c2)CC1`, the Potency result is “inactive”.

With `CCc1ccc2oc(-c3ccc(C)c(NC(=O)/C=C/c4ccco4)c3)nc2c1`, the Potency entry was “inactive”.

Take `O=C(CSc1ccccc1F)NC1CCS(=O)(=O)C1` (stereo unspecified): the Potency entry was “inactive”.

`Cn1c(=O)c2c(SCC(=O)NCC3CCCO3)nc(-c3ccccc3F)nc2n(C)c1=O` (stereo unspecified): the Potency entry is “inactive”.

In the case of `CC(=O)OC1C2(CC3N4C(=O)C5(CO)SSC4(CC31O)C(=O)N5C)OC(C)C(C)(C)C2=O` (stereo unspecified), the Potency is 2 µM (active).

As for `FC(F)(F)c1cccc(-c2cn[nH]c2C2CCCN(Cc3cccn3-c3ccccn3)C2)c1` (stereo unspecified), the Potency result was “inactive”.

For `C#CCN(C[C@@H]1[C@@H](OC(=O)NC2CC2)[C@@H](OC(=O)NC2CC2)Cn2c(=O)ccc(=O)n21)S(=O)(=O)c1ccc(C)cc1`, the Potency was 20 µM (active).

With `COc1ccc(CNC(=O)COc2ccccc2C(=O)c2cnn(-c3ccccc3)c2)cc1OC`, the Potency result is “inactive”.

As to `O=C1Oc2ccccc2C(=O)/C1=C/c1ccccc1O`, the Potency is 28.2 µM (active).

`Cc1cc(C)n(CC(C)NCc2c(C(=O)N3CCOCC3)nc3c(C)cccn23)n1` (stereo unspecified): the Potency result was “inactive”.

As for `CN1CCCC1CCO[C@@](C)(c1ccccc1)c1ccc(Cl)cc1` (stereo partly specified), the Potency entry is “inactive”.

As to `Cc1cc(-c2n[nH]c(=S)n2/N=C/C(Br)=C/c2ccccc2)n[nH]1`, the Potency was 35.5 µM (active).

For `CC(C)(c1ccc(OC[C@@H]2CO2)cc1)c1ccc(OC[C@H]2CO2)cc1`, the Potency result was “inactive”.

Turning to `O=c1c2sccc2nc(SCc2cc(=O)n3ccccc3n2)n1-c1ccc(Br)cc1`, the Potency result is “inactive”.

Consider `O=C(CSc1ncc(CO)n1Cc1ccc(F)cc1)NCc1ccco1`, for which the Potency entry is “inactive”.

For the molecule `COc1ccc2[nH]cc(CCNCc3ccc(Br)cc3)c2c1`, the Potency entry was “inactive”.

Take `COc1cccc(NC(=S)C(C#N)=C2N(C)c3ccccc3N2C)c1`: the Potency entry was “inactive”.

For the molecule `CCOC(=O)c1c(NC(=O)c2cc(-c3ccc(Cl)cc3)on2)sc2c1CCCC2`, the Potency entry is “inactive”.

`Cc1ccc(S(=O)(=O)N2CCC(C(=O)Nc3cc(C)ccc3C)CC2)cc1`: the Potency result was “inactive”.

Regarding `C#CCOc1ccccc1/C=C1/C(=O)ON=C1C`, the Potency is 39.8 µM (active).

`CCCCCCCCCCCCCCCC(=O)OC/C=C(C)/C=C/C=C(C)/C=C/C1=C(C)CCCC1(C)C`: the Potency result is “inactive”.

On to `Cn1cc(-c2nc3cnc(N4CCNCC4)nc3n(CCC#N)c2=O)c2ccccc21`, for which the Potency entry was “inactive”.

In the case of `O=C(Nc1ccccc1Cl)/C(Cl)=C(\Cl)S(=O)c1ccccc1` (stereo unspecified), the Potency is 7.08 µM (active).

For `Cc1no[n+]([O-])c1COc1ccccc1/C=C1\NC(=S)NC1=O`, the Potency result was “inactive”.

For the molecule `COc1ccc(CN2C(=O)C(NC(=O)c3cccc(C)c3)(C(F)(F)F)N=C2c2ccccc2)cc1` (stereo unspecified), the Potency entry was “inactive”.

In the case of `CC(C)=CC1C(C(=O)O)C1(C)C` (stereo unspecified), the Potency entry is “inactive”.

As to `COc1ccc(C)cc1N1C(=O)[C@@H]2C[C@H]1CN2Cc1cccc(OC)c1O`, the Potency entry is “inactive”.

Take `Cc1ccc(CN2CCC(CNC(=O)c3cnn(-c4ccc(C)cc4)c3C3CCN(C(=O)OC(C)(C)C)CC3)CC2)cc1`: the Potency result was “inactive”.

On to `O=C(O)CCn1c(O)c(C=C2N=c3ccccc3=N2)sc1=S`, for which the Potency is 10 µM (active).

As for `CCOc1ccc(N(Cc2ccccc2)C(=O)c2nc(S(C)(=O)=O)ncc2Cl)cc1`, the Potency was 15.8 µM (active).

Turning to `CC(C)=CCC/C(C)=C/CC/C(C)=C/CC/C(C)=C/CO`, the Potency entry is “inactive”.

`Cc1nnc(NC(=O)CSc2nc3c([nH]c4ccccc43)c(=O)n2-c2cccc(Cl)c2)s1`: the Potency entry was “inactive”.

Consider `CCn1c(SCC(=O)Nc2nc(C)cs2)nnc1C(C)NC(=O)c1ccccc1` (stereo unspecified), for which the Potency result was “inactive”.

On to `Cn1c(=O)oc2cc(S(=O)(=O)N3CCC(C(=O)Nc4ccc(OC(F)(F)F)cc4)CC3)ccc21`, for which the Potency entry was “inactive”.

Regarding `Cc1cnc(-n2ncc(C(=O)N3CCN(C(C)C)CC3)c2-c2ccco2)nc1-c1ccc(F)cc1`, the Potency entry was “inactive”.

For `O=C(c1cc(C(F)(F)F)cc(C(F)(F)F)c1)N1CCC2(CCCN(c3ccccn3)C2)CC1`, the Potency entry is “inactive”.

As for `COc1ccc(-n2nnc(-c3nsc(NC(=O)c4ccc(C)c(C)c4)n3)c2C)cc1Cl`, the Potency result was “inactive”.

With `O=C(CCS(=O)(=O)c1ccccc1)N(Cc1cccnc1)c1nc2c(F)cccc2s1`, the Potency entry is “inactive”.

Regarding `O=C(c1cnccn1)N1CCC2(CCCN(Cc3ccccc3)C2)CC1`, the Potency result was “inactive”.

Regarding `COC(=O)c1ccccc1-c1cc(C)cc2c1OC(CNC(=O)C1CCOC1)C2` (stereo unspecified), the Potency entry is “inactive”.

As to `CCC(=O)N1c2ccccc2CC1C(=O)N1CCN(c2cccc(OC)c2)CC1` (stereo unspecified), the Potency entry is “inactive”.

On to `CCN(C(=O)c1sc2cc(OC)ccc2c1Cl)c1ccccc1`, for which the Potency result was “inactive”.

Regarding `COC(=O)c1ccccc1C(=O)NCc1nc(N2CCCC2)c2cccc(C)c2n1`, the Potency result was “inactive”.

As to `COCC(=O)N1CCC2(CCCN(c3ccccc3)C2)CC1`, the Potency result is “inactive”.

Regarding `COc1ccccc1CNc1cc(-c2ccccc2CN(C)C)ncn1`, the Potency entry was “inactive”.

As to `Cc1cccc(-n2ncc(C(=O)N3CCc4ccccc4C3)c2C2CCN(C(=O)OC(C)(C)C)CC2)c1`, the Potency is 2 µM (active).

On to `O=c1n(Cc2cccc(C(F)(F)F)c2)c2ccccc2c2nc(-c3ccccc3)nn12`, for which the Potency result is “inactive”.

As for `CCOc1ccc2nc(N3CCCN(CCCn4cccn4)CC3)nc(C)c2c1`, the Potency result is “inactive”.

Regarding `CC(C)c1nnc(NC(=O)COC(=O)/C=C/c2ccc([N+](=O)[O-])cc2)s1`, the Potency entry is “inactive”.

`Cc1ccc(C)c(N2CCN(C(=O)CCCCCn3c(=S)[nH]c4ccc(N5CCOCC5)cc4c3=O)CC2)c1`: the Potency was 3.16 µM (active).

Consider `Cc1ccc(-c2cn3cc([N+](=O)[O-])ccc3n2)cc1`, for which the Potency is 11.2 µM (active).

In the case of `Cc1[nH]c2c(C(=O)NCC3Cc4cccc(-c5cccnc5)c4O3)cccc2c1C` (stereo unspecified), the Potency entry was “inactive”.

Take `Cc1cccc(NC(=O)Cn2c(C(F)(F)F)nc3ccccc32)c1C`: the Potency entry was “inactive”.

For the molecule `Cc1ccsc1C(=O)OCC(=O)c1cc(C)n(CC2CCCO2)c1C` (stereo unspecified), the Potency is 100 µM (active).

`Cc1ccc(C)n1-c1nnc(N2CCC(C(=O)NCc3ccc(F)cc3)CC2)s1`: the Potency result was “inactive”.

As to `O=C(CSc1nc2c(c(=O)[nH]1)CN(Cc1ccc3c(c1)OCO3)CC2)Nc1cc(F)ccc1F`, the Potency entry was “inactive”.

For the molecule `COc1ccccc1CNC(=O)C(=O)NCC(c1cccs1)S(=O)(=O)c1cccs1` (stereo unspecified), the Potency result was “inactive”.

In the case of `Oc1ccc(-c2c(-c3ccccc3)nn3c(C(F)(F)F)cc(C(F)(F)F)nc23)cc1`, the Potency entry is “inactive”.

With `O=C(Nc1cc(C(=O)Nc2ccc(S(=O)(=O)O)cc2)cc(C(=O)Nc2ccc(S(=O)(=O)O)cc2)c1)Nc1cc(C(=O)Nc2ccc(S(=O)(=O)O)cc2)cc(C(=O)Nc2ccc(S(=O)(=O)O)cc2)c1`, the Potency entry was “inactive”.

Consider `O=c1c(-c2ccc(F)cc2)nc2cnc(N3CCOCC3)nc2n1-c1ccccc1`, for which the Potency entry was “inactive”.

With `CCOC(=O)c1c(NC(=O)COc2cc(C)ccc2C(C)C)sc(C)c1C`, the Potency entry is “inactive”.

With `CCOC(=O)N1CCC(N2CCOc3ccc(CN4CCC(O)(c5cccnc5)CC4)cc3C2)CC1`, the Potency result was “inactive”.

As for `CC(=O)N1CCCc2cc(S(=O)(=O)N3CCCC(C(=O)N4CCN(c5cccc(Cl)c5)CC4)C3)ccc21` (stereo unspecified), the Potency is 17.8 µM (active) and 12.6 µM (active).

In the case of `CCc1ccccc1NC(=O)CSc1nc(C)c(C(=O)Nc2ccccc2)c(-c2ccc(Cl)cc2)c1C#N`, the Potency entry is “inactive”.

With `Cc1occc1C(=O)Nc1cccc(S(=O)(=O)N2CCOCC2)c1`, the Potency entry was “inactive”.

On to `O=C1CC(c2nnc(Cc3ccc(Cl)cc3)o2)CN1c1ccccc1` (stereo unspecified), for which the Potency result is “inactive”.

As to `CCOC(=O)c1[nH]c(C)c(CCC(=O)N2CCN(c3ccccc3)CC2)c1C`, the Potency entry was “inactive”.

For the molecule `CC(C)C(N)C(=O)OCCOCn1cnc2c(=O)[nH]c(N)nc21` (stereo unspecified), the Potency result is “inactive”.

In the case of `COC(=O)c1ccccc1NC(=O)Cn1c(=O)cc(C)c2c(C)nn(-c3cccc(Cl)c3C)c21`, the Potency result is “inactive”.

Regarding `Cc1ccc(C)c(N2CCN(C(=O)Cn3ncc4c(=O)oc5ccc(C)cc5c43)CC2)c1`, the Potency entry is “inactive”.

Take `CCOC(=O)c1c(NC(=O)COC(=O)c2ccc(S(=O)(=O)C(F)F)cc2)sc(C(=O)N(C)C)c1C`: the Potency result was “inactive”.

As to `CCN1CCN(C(c2ccc(C)cc2)c2c(O)cc(C)n(Cc3ccco3)c2=O)CC1` (stereo unspecified), the Potency result is “inactive”.

For the molecule `O=C(c1cnccn1)N1CCC[C@@]2(CCN(Cc3ccncc3)C2)C1`, the Potency result was “inactive”.

Take `CCCn1ccc2c(OCC(=O)NCc3ccc(F)cc3)cccc2c1=O`: the Potency entry was “inactive”.

In the case of `CC(C)(C)c1ccc(OC(=O)N2CCCCC2)cc1`, the Potency entry was “inactive”.

In the case of `COc1ccc(CCNc2nc3ccc(C)cc3n3cnnc23)cc1OC`, the Potency entry was “inactive”.

Regarding `COc1ccc(C(=O)NCc2ccc(Cl)cc2)cc1S(=O)(=O)N1CCCC1`, the Potency entry was “inactive”.

Consider `Cc1cc(C=O)c(C)n1-c1ccc(NC2CCCCC2)c([N+](=O)[O-])c1`, for which the Potency was 31.6 µM (active).

With `Cc1ccc(OCCSc2nc3ccc(NC(=O)COc4ccc(C)cc4)cc3s2)cc1`, the Potency result was “inactive”.

As to `NC1=CC(=O)C(=O)c2cccnc21`, the Potency was 39.8 µM (active).
